Common to all, as to experiment: growth (OD600 after 10 h); higher = more growth (less inhibition)
The test system of test [1] is E. coli TESEC Alr+ wild-type control. The conditions noted are these: compound 0.1 mM; raw OD600 reference: median of DMSO wells 0.241, cell-free background 0.041. The method, then:
(§1)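 TESEC Mtb Alr E. coli, or the Alr+ wild-type control, in 384-well plates with Prestwick library compounds at 0.1 mM and 1% DMSO, across arabinose induction levels of 1E3 to 1E7 nM. Growth is read as OD600 after 10 h at 37 °C in triplicate biological replicates.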

The next test deals with E. coli TESEC Mtb Asd. Particulars: compound 0.1 mM. Here is the method:
(§2)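 TESEC E. coli strains in which the native enzyme is deleted and replaced by arabinose-inducible Mtb Asd, DapB, CysH or TrpD, each grown in its selective medium. Strains were screened against the Prestwick library at 0.1 mM and 1% DMSO in 384-well format at low and high arabinose induction. Growth is read as OD600 after 10 h in triplicate.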

Test [2] relates to E. coli TESEC Mtb Alr. Particulars: compound 0.1 mM. Here is the method: (§3)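 TESEC Mtb Alr E. coli (ΔaraC ΔtolC ΔentC Δalr ΔdadX, arabinose-inducible Mtb Alr) or the Alr+ wild-type control strain, grown in defined M9-fructose medium without D-alanine in 96-well plates with Prestwick library compounds at 0.1 mM and 1% DMSO. Low Alr induction is 0.1 µM arabinose and high induction is 10 mM arabinose.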

Test [3] concerns E. coli TESEC Mtb Alr. The conditions noted are these: compound 0.1 mM. Here is the method: as §1
This is another data set of the same source.

Test [4] has as its system E. coli TESEC Alr+ wild-type control. The conditions noted are these: compound 0.1 mM; raw OD600 reference: median of DMSO wells 0.49, cell-free background 0.052. Here is the method:
as §3

In another test the test system is E. coli TESEC Mtb DapB. Particulars: compound 0.1 mM. The method, then: as §2
The mark [5] stands for this setting: arabinose induction (level): High, raw OD600 reference: median of DMSO wells 0.331, cell-free background 0.041.
Setting [6] is: arabinose induction (level): Low, raw OD600 reference: median of DMSO wells 0.417, cell-free background 0.041.
Where [7] appears, read: arabinose 100 nM, raw OD600 reference: median of DMSO wells 0.413, cell-free background 0.052.
[8] abbreviates: arabinose 10000000 nM, raw OD600 reference: median of DMSO wells […], cell-free background 0.052.
The mark [9] stands for this setting: arabinose 1000 nM, raw OD600 reference: median of DMSO wells 0.294, cell-free background 0.041.
Where [10] appears, read: arabinose 10000 nM, raw OD600 reference: median of DMSO wells 0.264, cell-free background 0.041.
The mark [11] stands for this setting: arabinose 100000 nM, raw OD600 reference: median of DMSO wells 0.201, cell-free background 0.041.
Where [12] appears, read: arabinose 1000000 nM, raw OD600 reference: median of DMSO wells 0.193, cell-free background 0.041.
The mark [13] stands for this setting: arabinose 10000000 nM, raw OD600 reference: median of DMSO wells 0.146, cell-free background 0.041.

Counter-ions that a name gives are not always drawn. ± gives the standard deviation of the averaged measurements.

Regarding `CN(C)[C@@H]1C(=O)C(C(N)=O)=C(O)[C@@]2(O)C(=O)C3=C(O)c4c(O)cccc4[C@@](C)(O)[C@H]3C[C@@H]12` [Tetracycline hydrochloride], the growth worked out at 0.0422 ± 0.00046 in test [1]; 0.0539 ± 0.0012 with E. coli TESEC Mtb Asd (setting [5]); 0.0592 ± 0.0072 in the test with E. coli TESEC Mtb Asd (setting [6]); 0.0567 ± 0.0019 in the test with E. coli TESEC Mtb Alr [2] (setting [7]); 0.0604 ± 0.0025 in the test with E. coli TESEC Mtb Alr [2] (setting [8]).

For `CC(=O)OC1CN2CCC1CC2` (stereo not given) [Aceclidine Hydrochloride], the growth in test [1] amounted to 0.257 ± 0.0078; with E. coli TESEC Mtb Alr [3] (setting [9]), 0.314 ± 0.0082; in the test on E. coli TESEC Mtb Alr [3] (setting [10]), 0.2646 ± 0.0025; in the test with E. coli TESEC Mtb Alr [3] (setting [11]), 0.232 ± 0.041; in the test with E. coli TESEC Mtb Alr [3] (setting [12]), 0.174 ± 0.0042; in the test on E. coli TESEC Mtb Alr [3] (setting [13]) it was 0.166 ± 0.0076. The growth stood at 0.22 ± 0.0099 in the test with E. coli TESEC Mtb Asd (setting [5]), 0.306 ± 0.013 with E. coli TESEC Mtb Asd (setting [6]), 0.41 ± 0.007 in the test on E. coli TESEC Mtb Alr [2] (setting [7]) and 0.359 ± 0.031 in the test on E. coli TESEC Mtb Alr [2] (setting [8]).

With `O=[N+]([O-])O[C@@H]1CO[C@H]2[C@@H]1OC[C@@H]2O` [Isosorbide mononitrate], the growth in test [1] was determined as 0.24 ± 0.0084; with E. coli TESEC Mtb Alr [3] (setting [9]), 0.292 ± 0.0083; in the test on E. coli TESEC Mtb Alr [3] (setting [10]), 0.261 ± 0.018; with E. coli TESEC Mtb Alr [3] (setting [11]), 0.198 ± 0.035; with E. coli TESEC Mtb Alr [3] (setting [12]), 0.209 ± 0.018; in the test with E. coli TESEC Mtb Alr [3] (setting [13]), 0.136 ± 0.0044. Moreover, the growth in the test with E. coli TESEC Mtb Asd (setting [5]) turned out to be 0.255 ± 0.084; with E. coli TESEC Mtb Asd (setting [6]), 0.345 ± 0.017; with E. coli TESEC Mtb Alr [2] (setting [7]), 0.4231 ± 0.0041; in the test on E. coli TESEC Mtb Alr [2] (setting [8]), 0.324 ± 0.012.

For `CCC1(c2ccc(N)cc2)CCC(=O)NC1=O` (stereo not given) [Glutethimide, para-amino], the growth in test [1] is 0.24 ± 0.0099; in the test with E. coli TESEC Mtb Alr [3] (setting [9]) it was 0.279 ± 0.016; in the test on E. coli TESEC Mtb Alr [3] (setting [10]), 0.251 ± 0.01; in the test with E. coli TESEC Mtb Alr [3] (setting [11]), 0.222 ± 0.029; in the test with E. coli TESEC Mtb Alr [3] (setting [12]), 0.178 ± 0.0065; in the test on E. coli TESEC Mtb Alr [3] (setting [13]), 0.146 ± 0.0091. The growth in the test on E. coli TESEC Mtb Asd (setting [5]) is 0.393 ± 0.032; with E. coli TESEC Mtb Asd (setting [6]), 0.43 ± 0.03; in the test with E. coli TESEC Mtb Alr [2] (setting [7]), 0.402 ± 0.014; in the test on E. coli TESEC Mtb Alr [2] (setting [8]) it was 0.383 ± 0.033.

With `CCN(CC)C(C)C(=O)c1ccccc1` (stereo not given) [Amfepramone hydrochloride], the growth in test [1] amounted to 0.25 ± 0.0034; in the test with E. coli TESEC Mtb Asd (setting [5]) it was 0.256 ± 0.064; in the test with E. coli TESEC Mtb Asd (setting [6]), 0.447 ± 0.047; in test [4] it was 0.556 ± 0.038; in the test with E. coli TESEC Mtb Alr [2] (setting [7]), 0.411 ± 0.0098; in the test on E. coli TESEC Mtb Alr [2] (setting [8]) it was 0.325 ± 0.016.

Consider `COc1cc([C@@H]2c3cc4c(cc3[C@H](O)[C@H]3COC(=O)[C@H]23)OCO4)cc(OC)c1OC` [Podophyllotoxin], for which the growth turned out to be 0.222 ± 0.0075 in test [1]; 0.443 ± 0.027 in the test with E. coli TESEC Mtb Asd (setting [5]); 0.46 ± 0.053 with E. coli TESEC Mtb Asd (setting [6]); 0.545 ± 0.085 in test [4]; 0.403 ± 0.015 in the test on E. coli TESEC Mtb Alr [2] (setting [7]); 0.298 ± 0.0059 with E. coli TESEC Mtb Alr [2] (setting [8]).

As to `COc1ccc(C(=O)N2CCCC2=O)cc1` [Aniracetam], the growth in test [1] came out at 0.25 ± 0.0051; in the test on E. coli TESEC Mtb Asd (setting [5]), 0.235 ± 0.057; in the test with E. coli TESEC Mtb Asd (setting [6]), 0.309 ± 0.058; in the test with E. coli TESEC Mtb DapB (arabinose induction (level): High, raw OD600 reference: median of DMSO wells […], cell-free background 0.041), 0.214 ± 0.0098; in the test on E. coli TESEC Mtb DapB (arabinose induction (level): Low, raw OD600 reference: median of DMSO wells 0.227, cell-free background 0.041), 0.246 ± 0.011; in test [4], 0.467 ± 0.054. In addition, the growth amounted to 0.405 ± 0.011 with E. coli TESEC Mtb Alr [2] (setting [7]) and 0.343 ± 0.012 with E. coli TESEC Mtb Alr [2] (setting [8]).

Source of the values: the supplement of paper PMC9262897, “Low-cost anti-mycobacterial drug discovery using engineered E. coli” (Nature Communications, 2022).
